PGC1a acetyl inh: lowers PGC1a acetylation signal in U2OS cells. inhibition, % at 15.6 µM. AlphaScreen anti-acetyl-lysine; with virally co-expressed GCN5 acetyltransferase. 0.17% of 350,000 active;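 active = every replicate shows inhibition of at least 40%; inconclusive = mean inhibition at least 40% but some replicate below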
EWS-Fli block: blocks EWS/Fli oncoprotein-driven transcription. A673 NR0B1-luciferase reporter, viability-normalised. inhibition, % at 12.6 µM. 0.67% of 350,000 active;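 active = mean inhibition of at least 50% after viability correction, with every replicate also passing that limit; inconclusive = mean reaches 50% but only one of two replicates passes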;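 also: firefly luciferase signal divided by Alamar Blue viability fluorescence both relative to DMSO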
SIRT5 inh: blocks human SIRT5 desuccinylation of peptide. Q9NXA8. Purified SirT5, succinyl-peptide AMC, trypsin-coupled fluorescence. inhibition, % at 15 µM. 1.1% of 330,000 active. AID 652115; in the data active = inhibition above about 15%; inconclusive = no clear call, values can overlap the other calls
Target sequence (Q9NXA8 whole entry, looked up): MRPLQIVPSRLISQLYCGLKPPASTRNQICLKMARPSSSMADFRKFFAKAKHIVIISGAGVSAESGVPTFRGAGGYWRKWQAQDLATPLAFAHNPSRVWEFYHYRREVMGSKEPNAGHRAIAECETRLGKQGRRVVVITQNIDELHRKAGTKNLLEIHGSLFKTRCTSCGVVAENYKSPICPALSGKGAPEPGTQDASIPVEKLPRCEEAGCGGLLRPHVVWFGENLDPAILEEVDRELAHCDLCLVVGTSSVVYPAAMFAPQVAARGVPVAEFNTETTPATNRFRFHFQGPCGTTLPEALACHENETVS
rRNA inh HTS: selective bacterial rRNA inhibition in E. coli; E. coli WT GFP vs humanized-ribosome RFP mutants, fluorescence, 24 h; stronger effect = lower value; DMSO median 0, no signal -100; GFP signal change (wild-type ribosome), % (concentration not given with the values); 1.6% of 350,000 active; AID 720706;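 active = significant combined selectivity score with lowered wild-type GFP, culture density cut under 30%, mutant RFP and density less affected; inactive = any of these conditions unmet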
PAX8 reporter: inhibitors of PAX8 transcriptional activity in RMG-I cells. inhibition, % at 12.6 µM. 1.2% of 360,000 active. RMG-I TPO-luciferase reporter, SteadyGlo, 24 h. AID 652154;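 active = mean replicate inhibition at least 60% with every replicate also reaching 60%; inconclusive = only one of the two criteria is met; inactive = mean below 60% and not all replicates reaching 60%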;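 also: luciferase light reporting Pax8 driven TPO promoter activity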
LGR2 inh: Drosophila LGR2 receptor signaling inhibition | HEK293 LGR2, CRE-luciferase, bursicon-stimulated, 4 h | inhibition, % at 9.99 µM | 0.35% of 380,000 active | AID 720647;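 active = drop in luminescence signal, shown as inhibition above about 50% in the replicate tests, limit read from the data, passing the limit was not always enough; inconclusive = probably only some replicates passing the limit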;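 also: agonist challenge used bursicon conditioned medium at about half maximal strength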
Each line names hits and unclear results; the compound was inactive in the other large screens. Hits are enriched below; roughly 3.4% of the tested compounds scored in any of these assays.

Cc1ccc(C(=O)c2ccc([N+](=O)[O-])cc2)cc1	none (no result: EWS-Fli block, SIRT5 inh, rRNA inh HTS, PAX8 reporter)
C[C@H](CO)N1C[C@H](C)[C@@H](CN(C)Cc2ccc(-c3ccccc3)cc2)Oc2cc(C#C[C@@H](C)O)ccc2S1(=O)=O	PAX8 reporter 74.0
CO[C@H]1CN(C)C(=O)c2ccc(NC(=O)Nc3cccc(F)c3)cc2OC[C@@H](C)N(C(=O)C2CC2)C[C@H]1C	none (no result: SIRT5 inh, PAX8 reporter)
O=C(O)CSc1cc(C(=O)c2ccccc2O)cn2c(=O)c3c4c(sc3nc12)CCCC4	SIRT5 inh 37
CCc1noc2cc(-c3ccccc3)n(C)c(=O)c12	none (no result: PGC1a acetyl inh, SIRT5 inh)
CN(C)C(=O)C[C@@H]1CC[C@@H](NC(=O)c2ccc(F)cc2)[C@H](CO)O1	none
O=C(NCC1CCCO1)/C(=C\c1cccc([N+](=O)[O-])c1)NC(=O)c1ccccc1 (stereo not given)	none
C[C@H]1CN([C@@H](C)CO)C(=O)Cc2cc(N(C)C)ccc2O[C@@H]1CN(C)Cc1ccc(C(=O)Nc2ccccc2N)cc1	PAX8 reporter 65
COc1ccc(NC(=O)Nc2ccc3c(c2)C(=O)N([C@@H](C)CO)C[C@H](C)[C@@H](CN(C)Cc2ccncc2)OCCCC[C@H](C)O3)cc1	none
O=C(CCN1C(=O)/C(=C/c2ccco2)SC1=S)Nc1ccc(O)cc1C(=O)O	SIRT5 inh 48
CC=Cc1ccc2n(c1=O)C[C@@H]1[C@@H](CO)[C@H](C(=O)N(C)C)N(CC3CC3)[C@H]21 (mixture of isomers)	none (no result: PGC1a acetyl inh, PAX8 reporter)
CCC(=O)N1[C@H](CO)[C@H](c2ccc(C3=CCCCC3)cc2)[C@H]1CNC1CCCC1	none (no result: PGC1a acetyl inh, PAX8 reporter)
Brc1ccc(CN2CCN(c3ccccc3)CC2)o1	none
C[C@@H]1CCCCO[C@H](CN(C)CC2CC2)[C@H](C)CN([C@H](C)CO)C(=O)c2cc(NC(=O)Nc3ccc(C(F)(F)F)cc3)ccc2O1	none (no result: SIRT5 inh)
COc1cccc(-c2c(-c3cc(OC)cc(OC)c3)n(C)c3ccc(-c4cnc(OC)nc4)cc23)c1	none (no result: SIRT5 inh, rRNA inh HTS)
COc1ccc(N(CC(=O)Nc2ccc(OC)cc2OC)S(=O)(=O)c2ccccc2)cc1	none (no result: SIRT5 inh)
C/C=C/c1ccc2c(c1)O[C@@H](CN(C)Cc1ccccn1)[C@@H](C)CN([C@H](C)CO)S2(=O)=O	none
CCCCCc1cc(=O)oc2c(C(CCN3CCCC(C)C3)c3ccc4c(c3)OCO4)c(OC)cc(OC)c12 (stereo not given)	none (no result: PGC1a acetyl inh, SIRT5 inh, LGR2 inh)
C[C@@H]1CN([C@H](C)CO)C(=O)c2cc(NC(=O)Nc3ccc(F)cc3)ccc2O[C@@H](C)CCCCO[C@H]1CN(C)C(=O)C1CCCCC1	PAX8 reporter 86
CS(=O)(=O)Nc1cccc(NC(=O)C2Cc3c(-c4cccc(F)c4)ccnc3O2)c1 (stereo not given)	EWS-Fli block 63.5 (no result: PGC1a acetyl inh)
N/C(Cc1nc(-c2ccc(Br)cc2)cs1)=N\O	none
CN(C)CC(=O)N[C@@H]1CC[C@@H](CCNC(=O)Nc2ccc(C(F)(F)F)cc2)O[C@@H]1CO	SIRT5 inh 17
O=C(O)c1ccc(C2NCC(c3ccccc3Cl)c3c2[nH]c2ccccc32)cc1 (stereo not given)	rRNA inh HTS -36.9
Cc1cccc(-c2ccc3[nH]c4c(c3c2)CCN2C[C@@H]([C@H](C)O)[C@@H](N(C)C(=O)Nc3ccc(F)cc3)C[C@@H]42)c1	rRNA inh HTS -21.8
O=C(Nc1ccc(OC(F)(F)F)cc1)Oc1ccccc1N1CCCCC1	rRNA inh HTS -50
COc1cccc2c1C(CO)N1C(C#N)C3CC(C(=O)O)C(C1C2)N3C (stereo not given)	PGC1a acetyl inh 66, LGR2 inh 92 (no result: PAX8 reporter)
C[C@@H]1CN([C@@H](C)CO)S(=O)(=O)c2ccc(/C=C/c3ccccc3)cc2O[C@H]1CN(C)C(=O)NC1CCCC1	SIRT5 inh 16
CCOC(=O)N1CCN(c2c(N3CCN(c4cccc(C)c4C)CC3)c(=O)c2=O)CC1	none
O=C(NNc1ccccc1[N+](=O)[O-])Nc1ccc(Cl)c(Cl)c1	SIRT5 inh 16 (no result: PGC1a acetyl inh, LGR2 inh)
C[C@@H]1CN([C@@H](C)CO)C(=O)c2c(c3ccccc3n2C)-c2ccccc2CO[C@@H]1CN(C)Cc1ccccc1	none (no result: PGC1a acetyl inh, EWS-Fli block, SIRT5 inh, PAX8 reporter, LGR2 inh)
O=C(c1ccc(S(=O)(=O)N2CCCC2)cc1)N1CCCCCC1	none
O=C(O)CSC1CC(=O)N(c2ccc(F)cc2)C1=O (stereo not given)	none
COc1cc(CCc2ccccc2)c(C(=O)O)c(O)c1C/C=C(/C)CCC=C(C)C	SIRT5 inh 31.9
C=CCn1c(CCSCc2ccccc2)n[nH]c1=S	none
NC(=O)c1ccsc1NC(=O)CCS(=O)(=O)c1ccccc1	none (no result: PGC1a acetyl inh)
C[C@H]1CN([C@@H](C)CO)S(=O)(=O)c2ccc(/C=C/c3ccccc3)cc2O[C@@H]1CN(C)C(=O)NC1CCCCC1	SIRT5 inh 30
CCC(=O)N(C)C[C@H]1Oc2ncc(C#CC3(O)CCCC3)cc2C(=O)N([C@@H](C)CO)C[C@H]1C	SIRT5 inh -2.7
CC1=NNC(=O)/C1=C\c1cn(-c2ccccc2)nc1-c1cccs1	EWS-Fli block 77.4, LGR2 inh 58.7 (no result: PGC1a acetyl inh)
COc1ccc(-n2c(=O)c3c4c(sc3n3c(=S)[nH]nc23)CCC4)cc1	rRNA inh HTS -25
C/C=C/c1cnc2c(c1)C(=O)N([C@@H](C)CO)C[C@H](C)[C@H](CN(C)C(=O)NC1CCCCC1)O2	none
CCCN(C)C[C@H]1OCCCC[C@@H](C)Oc2ccc(NC(=O)c3ccccc3)cc2C(=O)N([C@H](C)CO)C[C@H]1C	PAX8 reporter 83
CC(C)C1CC(CCNCc2ccc3c(c2)OCO3)(c2ccccc2)CCO1 (stereo not given)	rRNA inh HTS -24
CC(C)NC(=O)Nc1ccc2c(c1)C(=O)N([C@H](C)CO)C[C@H](C)[C@H](CN(C)Cc1ccc(C(F)(F)F)cc1)OCCCC[C@H](C)O2	none
N=c1c2c(ncn1CCCO)Oc1c(ccc3ccccc13)C2c1ccccc1 (stereo not given)	rRNA inh HTS -39.6 (no result: PGC1a acetyl inh)
CCOC(=O)C1=C(C)N(C)C(=S)N(C)C1c1ccc(OC)cc1 (stereo not given)	none (no result: SIRT5 inh)
Brc1ccc(Nc2nc(-c3cccnc3)cs2)cc1	rRNA inh HTS -24
COc1ccc(NC(=O)N2CCCCN3[C@H](CO)[C@H](c4ccc(-c5ccccc5F)cc4)[C@@H]3C2)cc1	none
Cc1ccccc1N1CCN(Cc2ccc(Br)o2)CC1	rRNA inh HTS -27.1
CCCCC(=O)NC(c1ccccc1Cl)c1ccc2cccnc2c1O (stereo not given)	PAX8 reporter 85.3
Cc1ccc(NC(=O)/C=C/c2ccc3c(c2)OCO3)cc1S(=O)(=O)N1CCOCC1	rRNA inh HTS -20
CC1(C(=O)NCC2CC2)C=CC2(CCCCC2)N1C(=O)c1ccccc1 (stereo not given)	none (no result: EWS-Fli block, PAX8 reporter)
CCCC(=O)N1CC2(CN(C(=O)NC(C)C)C2)c2c(n(C)c3cc(OC)ccc23)[C@H]1CO	none (no result: PAX8 reporter)
O=C1CCC(=O)N1CNc1ccc(Oc2ccccc2)cc1	rRNA inh HTS -13 (no result: PAX8 reporter)
Cc1ccc(-c2csc(NC(=O)c3cccc(C)c3)c2C(=O)O)cc1	rRNA inh HTS -38
